“And” between values parts separate entries of the source, which are not always exact repeats. Equal values may be shown once. Records with an inconclusive call do not appear. The source made the active and inactive calls. Unless noted, the call rests on the fitted dose curve; in most records, active means well fitted curve in the direction sought with a large enough effect; inconclusive means small, poorly fitted or top-dose-only effect, or another doubt; inactive means no such curve, though single readings can be large; an effect the other way counts as inactive or inconclusive.
Assays:
[1] = Cellular Toxicity (caspase-3) HepG2 (AID 654);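 further: cells exposed to compound for 16 hours before reading; 0% = DMSO alone and 100% = caspase signal from 100 µM tamoxifen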
Procedure, shortened: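 HepG2 cells (1500/well) were treated 16 h at 37 °C in complete medium, then caspase 3/7 activity was read by Caspase-Glo luminescence. Data were normalized to DMSO and 100 uM tamoxifen; AC50 came from Hill-equation fits of qHTS concentration-response.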

[2] = Cellular Toxicity (caspase-3) SK-N-SH (AID 661);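 further: 0% = DMSO basal and 100% = 10 µM staurosporine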
Procedure, shortened: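 Human SK-N-SH neuroblastoma cells, 1500/well, were exposed to compounds for 16 hours at 37 °C. Caspase-Glo 3/7 luminescence was normalized to DMSO (basal) and 10 uM staurosporine (100%), and AC50 came from a Hill fit.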

[3] = Cellular Toxicity (caspase-3) Hek293 (AID 664); conditions: HEK293 caspase-3 activation, DMSO = 0%, 100 µM tamoxifen = 100%; at 92.2 µM (top of the series);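 further: cells exposed to compound for 16 h at 37 °C before readout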
Procedure, shortened: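 HEK293 cells in complete medium treated 16 h at 37 °C, then Caspase-Glo 3/7 luminescence read after 20 min at room temperature. Normalized to DMSO and 100 uM tamoxifen; AC50 from Hill fit of concentration-response.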

[4] = Cellular Toxicity (caspase-3) N2a (AID 665);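 further: compound exposure lasted 16 h at 37 °C before readout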
Procedure, shortened: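 Mouse N2a neuroblastoma cells, 1500 per well, treated 16 h at 37 °C in complete medium; caspase-3/7 activity by Caspase-Glo luminescence after 1 h. Normalized to DMSO and 10 uM staurosporine; AC50 from Hill fits.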

[5] = Cellular Toxicity (caspase-3) NIH 3T3 (AID 666);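 further: 0% = DMSO basal and 100% = 100 µM tamoxifen stimulation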
Procedure, shortened: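 Mouse NIH 3T3 fibroblasts (1000/well) treated 16 h at 37 C; caspase-3/7 activity measured by Caspase-Glo 3/7 luminescence after 20 min. Normalized to DMSO and 100 uM tamoxifen; AC50 from Hill fits.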

[6] = Cellular Toxicity (caspase-3) Renal Proximal Tubule (AID 667);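 further: cells exposed to compound for 16 hours at 37 °C before detection; 0% = DMSO basal and 100% = 10 µM staurosporine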
Procedure, shortened: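 Caspase-Glo 3/7 read-out, rat primary kidney proximal tubule cells. Compound exposure 16 h, 37 °C; detection after 1 h at RT. Activity scaled to DMSO and 10 uM staurosporine.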

[7] = MultiTox-Fluor Cytotoxicity Assay - LYMP1-003 - Dead Cells (AID 961);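 further: 0% = DMSO and 100% = tetraoctylammonium bromide; nearly all actives have a fitted effect of over 70% in size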
Procedure, shortened: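 Human lymphoblastoid LYMP1-003 cells (2500/well) were treated with compounds for 16 hr at 37 C in complete medium. Dead-cell protease release was read by bis-AAF-R110 fluorescence (Ex/Em 485/520). AC50 came from Hill fits, normalized to DMSO and 15 uM tetraoctylammonium bromide.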

[8] = Cell Viability - LYMP2-003 (AID 965);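 further: cells exposed to compounds for 24 h before reading; 0% = DMSO only and full effect = 92 µM tetraoctylammonium bromide; nearly all actives have a fitted effect of over 50% in size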
Procedure, shortened: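 qHTS, human lymphoblastoid line, 2500 cells/well, complete medium. 24 h drug, 37 C. ATP-based luminescent readout; Hill-fit AC50.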

[9] = Cell Viability - LYMP2-009 (AID 968);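 further: 0% = DMSO alone and the full-kill end = tetraoctylammonium bromide at 92 µM; nearly all actives have a fitted effect of over 55% in size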
[10] = Cell Viability - LYMP2-013 (AID 970);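 further: 0% = DMSO only and full inhibition = tetraoctylammonium bromide control; nearly all actives have a fitted effect of over 55% in size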
Procedure, shortened: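 Human lymphoblastoid LYMP2-013 cells, 2500/well, treated 24 h at 37 C in complete medium; viability as intracellular ATP by CellTiter-Glo luminescence after 30 min. AC50 from Hill fits of qHTS concentration-response.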

[11] = Cell Viability - LYMP2-025 (AID 976);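 further: plate controls were DMSO only for no effect and tetraoctylammonium bromide control for full effect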
Procedure, shortened: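 Human lymphoblastoid LYMP2-025 cells, 2500/well, exposed 24 h at 37 C in complete medium in 1536-well qHTS. Viability as cellular ATP by CellTiter-Glo luminescence; AC50 from Hill fits of concentration-response data.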

[12] = Cell Viability - LYMP2-006 (AID 978);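 further: cells exposed to compound for 24 hours; on the % scale 0 is the no-effect control and ±100 the full control effect; nearly all actives have a fitted effect of over 60% in size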
Procedure, shortened: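 In this cytotoxicity screen, the human lymphoblastoid line grew in complete medium with test compounds for 24 hr at 37 C. Cellular ATP served as the viability signal.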

[13] = Cell Viability - LYMP2-007 (AID 979);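 further: cells exposed to compound for 24 h before reading; 0% = DMSO only and the negative end = 92 µM tetraoctylammonium bromide; nearly all actives have a fitted effect of over 60% in size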
Procedure, shortened: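 Human lymphoblastoid LYMP2-007 cells (2500/well) preincubated 5 h at 37 C, then treated 24 h at 37 C in complete medium. Viability by CellTiter-Glo ATP luminescence after 30 min at room temperature; AC50 from Hill fits.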

[14] = Cell Viability - LYMP2-008 (AID 980); further: on the % scale 0 is the no-effect control and ±100 the full control effect; nearly all actives have a fitted effect of over 60% in size
Procedure, shortened: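 LYMP2-008 lymphoblastoid cells (2500/well) plated 5 h, then treated 24 h at 37 C in complete medium. Viability read as intracellular ATP by CellTiter-Glo luminescence after 30 min at room temperature; AC50 from Hill fits.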

[15] = Cell Viability - LYMP1-002 - Assay at 24 hr (AID 993); further: on the % scale 0 is the no-effect control and ±100 the full control effect
Procedure, shortened: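 Human lymphoblastoid LYMP1-002 cells (2500/well) treated 24 h at 37 °C; viability as intracellular ATP by CellTiter-Glo luminescence. Tetraoctylammonium bromide as positive control; AC50 from Hill-equation fits of qHTS concentration-response.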

[16] = qHTS Assay for Identification of Small Molecule Inducers of Hypoxia Response (AID 2120; active means well fitted curve in the direction sought with a large enough effect in the signal ratio, with a control signal flat, not every such curve was filed as active; the % refers to the signal ratio; further: 0% is about no effect)
Procedure, shortened: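 HRE-bla ME-180 cells in Opti-MEM with 0.5% dialyzed FBS, pre-plated 4-5 h, then compound titration for 17 h at 37 degrees Celsius. CCF4 loaded 2.5 h at room temperature; 460/530 nm ratio gave %Activity and AC50 for induction.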

[17] = target: Peroxisome proliferator-activated receptor alpha (Homo sapiens) (UniProt Q07869); test: qHTS assay for small molecule agonists of the peroxisome proliferator-activated receptor alpha (PPARalpha) signaling pathway (AID 651778); conditions: PathHunter PPARalpha complementation, chemiluminescence, 6 h; active compounds read high; further: % of control where 0% means no effect
Procedure, shortened: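 Chemiluminescence from complemented enzyme reported PPARalpha activation in cells after 6 hr of compound treatment at 37 C. The detection reagent was incubated for 60 min at room temperature, and compounds were scored as agonists.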

[18] = qHTS assay for small molecule agonists of the antioxidant response element (ARE) signaling pathway measured by Nrf2-dependant transcriptional activity - cell viability counter screen (AID 720653; active means well fitted curve in the direction sought with a large enough effect in the repeat runs; an effect the other way counts as inactive or inconclusive; further: on the % scale 0 is the no-effect control and ±100 the full control effect); conditions: ARE-bla HepG2 viability, CellTiter-Glo ATP luminescence, 16 h; active compounds read low
Procedure, shortened: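 Cytotoxicity counter screen: intracellular ATP quantified by CellTiter-Glo luminescence in the same ARE-bla HepG2 plates, after 16 h compound exposure and a 2 h beta-lactamase substrate step.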

[19] = qHTS assay for cell viability of HEK293 cells (AID 743288); conditions: ATP luminescence (CellTiter-Glo), 18 h, active compounds read low; further: on the % scale 0 is the no-effect control and ±100 the full control effect; nearly all actives have a fitted effect of over 50% in size
Procedure, shortened: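 Luminescent ATP quantitation served as the viability read-out. Cells (parental HEK293, 2,000/well) received compounds after at least 5 h at 37 C and were exposed for 18 h before a 30 min room-temperature reagent step.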

[20] = qHTS assay for cell viability of the p53RE-bla HCT-116 cell line (AID 743292); further: on the % scale 0 is the no-effect control and ±100 the full control effect; nearly all actives have a fitted effect of over 55% in size
Procedure, shortened: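 Quantitative high-throughput format: compounds in DMSO were pinned onto p53RE-bla HCT-116 cells (4,000/well) and incubated 16 h at 37 C. Total intracellular ATP, read by CellTiter-Glo luminescence, reflects viable cell number.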

Chain of Peroxisome proliferator-activated receptor alpha (Homo sapiens) (Q07869 whole entry, looked up): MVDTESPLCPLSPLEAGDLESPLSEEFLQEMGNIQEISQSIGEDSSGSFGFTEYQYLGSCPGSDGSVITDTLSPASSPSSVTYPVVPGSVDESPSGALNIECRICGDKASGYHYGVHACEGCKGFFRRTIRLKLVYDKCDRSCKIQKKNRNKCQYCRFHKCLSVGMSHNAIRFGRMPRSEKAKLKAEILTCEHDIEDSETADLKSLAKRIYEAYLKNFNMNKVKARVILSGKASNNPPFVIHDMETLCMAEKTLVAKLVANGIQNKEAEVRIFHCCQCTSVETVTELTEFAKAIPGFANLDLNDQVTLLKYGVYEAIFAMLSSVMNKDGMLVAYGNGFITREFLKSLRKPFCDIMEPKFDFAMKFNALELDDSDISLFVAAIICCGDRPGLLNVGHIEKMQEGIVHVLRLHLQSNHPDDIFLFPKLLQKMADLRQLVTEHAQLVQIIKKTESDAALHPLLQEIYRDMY

BrC(Br)Br
inactive: outcome [1] | Potency [2] | caspase-3 activation [3] -0.311% | outcome [4] | Potency [5] | outcome [6] | Potency [7] | Potency [8] | Potency [9] | Potency [10] | Potency [11] | Potency [12] | Potency [13] | Potency [14] | Potency [15] | Potency [16] | max response [17] -7% | max response [18] -14.5% | max response [19] -3.11% | Potency [20]

ClCc1ccccn1
inactive: outcome [1] | Potency [2] | caspase-3 activation [3] 0.273% | outcome [4] | Potency [5] | outcome [6] | Potency [7] | Potency [8] | Potency [9] | Potency [10] | Potency [11] | Potency [12] | Potency [13] | Potency [14] | Potency [15] | Potency [16] | max response [17] -1.73% and -0.41% | max response [18] -0.496% and -9.53% | max response [19] 1.66% and -12.2% | Potency [20]

Cc1cc(-c2ccc(N)c(C)c2)ccc1N
inactive: outcome [1] | Potency [2] | caspase-3 activation [3] -2.85% | outcome [4] | Potency [5] | outcome [6] | Potency [7] | Potency [8] | Potency [9] | Potency [10] | Potency [11] | Potency [12] | Potency [13] | Potency [14] | Potency [15] | Potency [16] | max response [17] -2.87% and -0.886% and -6.11% | max response [18] -1.36% and 7.56% and 13.5% | max response [19] -3.44% and 7.54% and -3.02% | Potency [20]

COC(=O)Nc1nc2ccccc2[nH]1
inactive: outcome [1] | Potency [2] | caspase-3 activation [3] -4.59% | outcome [4] | Potency [5] | outcome [6] | Potency [7] | Potency [8] | Potency [9] | Potency [10] | Potency [11] | Potency [12] | Potency [13] | Potency [15] | Potency [16] | max response [17] -5.67% and 0.607% | max response [18] 0.0482% and -1.74% | max response [19] -9.84% and -19.2% | Potency [20]

Clc1cccc2ccccc12
inactive: outcome [1] | Potency [2] | caspase-3 activation [3] -0.708% | outcome [4] | Potency [5] | outcome [6] | Potency [7] | Potency [8] | Potency [9] | Potency [10] | Potency [11] | Potency [12] | Potency [13] | Potency [14] | Potency [15] | Potency [16] | max response [17] -0.995% | max response [18] 5.5% | max response [19] -4.26% | Potency [20]

Clc1ccc(Cl)c(Cl)c1
inactive: outcome [1] | Potency [2] | caspase-3 activation [3] 0.169% | outcome [4] | Potency [5] | outcome [6] | Potency [7] | Potency [8] | Potency [9] | Potency [10] | Potency [11] | Potency [12] | Potency [13] | Potency [14] | Potency [15] | Potency [16] | max response [17] -1.44% and -3.32% | max response [18] 4.11% and 3.77% | max response [19] 9.56% and -10% | Potency [20]

CC(C)[C@]12CC(=O)[C@H](C)[C@H]1C2
inactive: outcome [1] | Potency [2] | caspase-3 activation [3] -0.456% | outcome [4] | Potency [5] | outcome [6] | Potency [7] | Potency [8] | Potency [9] | Potency [10] | Potency [11] | Potency [12] | Potency [13] | Potency [14] | Potency [15] | Potency [16] | max response [17] 5.79% and -0.343% | max response [18] -4.23% and -2.13% | max response [19] 18.6% and -3.71% | Potency [20]

Nc1ccccc1-c1ccccc1
inactive: outcome [1] | Potency [2] | caspase-3 activation [3] 1.72% | outcome [4] | Potency [5] | outcome [6] | Potency [7] | Potency [8] | Potency [9] | Potency [10] | Potency [11] | Potency [12] | Potency [13] | Potency [14] | Potency [15] | Potency [16] | max response [17] -2.98% | max response [18] -2.88% | max response [19] 3.8% | Potency [20]

Oc1cccc(Cl)c1Cl
inactive: outcome [1] | Potency [2] | caspase-3 activation [3] 0.0996% | outcome [4] | Potency [5] | outcome [6] | Potency [7] | Potency [8] | Potency [9] | Potency [10] | Potency [11] | Potency [12] | Potency [13] | Potency [14] | Potency [15] | Potency [16] | max response [17] -2.6% | max response [18] 0.417% | max response [19] -3.83% | Potency [20]

N#CCCCCC#N
inactive: outcome [1] | Potency [2] | caspase-3 activation [3] 0.323% | outcome [4] | Potency [5] | outcome [6] | Potency [7] | Potency [8] | Potency [9] | Potency [10] | Potency [11] | Potency [12] | Potency [13] | Potency [14] | Potency [15] | Potency [16] | max response [17] -1.89% | max response [18] 5.3% | max response [19] -18.9% | Potency [20]

C/C=C/CC#N
inactive: outcome [1] | Potency [2] | caspase-3 activation [3] 1.26% | outcome [4] | Potency [5] | outcome [6] | Potency [7] | Potency [8] | Potency [9] | Potency [10] | Potency [11] | Potency [12] | Potency [13] | Potency [14] | Potency [15] | Potency [16] | max response [17] -3.98% | max response [18] -11.2% | max response [19] -10.8% | Potency [20]

CC(=O)[O-].CC(=O)[O-].CC(=O)[O-].[Cr+3]
inactive: outcome [1] | Potency [2] | caspase-3 activation [3] 1.42% | outcome [4] | Potency [5] | outcome [6] | Potency [7] | Potency [8] | Potency [9] | Potency [10] | Potency [11] | Potency [12] | Potency [13] | Potency [14] | Potency [15] | Potency [16] | max response [17] -3.23% | max response [18] 2.78% | max response [19] -3.81% | Potency [20]
